Compound activity deposited in PubChem by National Center for Advancing Translational Sciences (NCATS).
In the library only some 3.7% were active in any assay of this set; here they are far more common.
TCR act – Activators of T cell receptors: qHTS campaign; primary human leukocytes, anti-CD3, IL-2 HTRF, 48 h; Potency, µM (titrated, usually from 9.22 µM), most hits filed as activators; 330,000 tested, under 10 active; AID 504894, 2011
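TCR engagement came from a-CD3 beads alone, with compounds added to primary human leukocytes for 48 hr. Secreted IL-2 bridged europium cryptate- and d2-labelled anti-IL-2 antibodies, giving FRET emission at 665nm after 320nm excitation.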
PLK1 PBD block – qHTS for Inhibitors of PLK1-PDB (polo-like kinase 1 - polo-box domain): Primary Screen | Potency, µM, hits mostly inhibitors | Plk1 PBD binding of FITC phosphopeptide, fluorescence polarization | 2.8% of 360,000 active | Serine/threonine-protein kinase PLK1 (Homo sapiens), P53350 | AID 720504, 2013; note: series mostly up to about 57 µM; nearly all actives have a fitted effect of over 65% in size
Target sequence (P53350 whole entry, looked up, the tested form may be a part): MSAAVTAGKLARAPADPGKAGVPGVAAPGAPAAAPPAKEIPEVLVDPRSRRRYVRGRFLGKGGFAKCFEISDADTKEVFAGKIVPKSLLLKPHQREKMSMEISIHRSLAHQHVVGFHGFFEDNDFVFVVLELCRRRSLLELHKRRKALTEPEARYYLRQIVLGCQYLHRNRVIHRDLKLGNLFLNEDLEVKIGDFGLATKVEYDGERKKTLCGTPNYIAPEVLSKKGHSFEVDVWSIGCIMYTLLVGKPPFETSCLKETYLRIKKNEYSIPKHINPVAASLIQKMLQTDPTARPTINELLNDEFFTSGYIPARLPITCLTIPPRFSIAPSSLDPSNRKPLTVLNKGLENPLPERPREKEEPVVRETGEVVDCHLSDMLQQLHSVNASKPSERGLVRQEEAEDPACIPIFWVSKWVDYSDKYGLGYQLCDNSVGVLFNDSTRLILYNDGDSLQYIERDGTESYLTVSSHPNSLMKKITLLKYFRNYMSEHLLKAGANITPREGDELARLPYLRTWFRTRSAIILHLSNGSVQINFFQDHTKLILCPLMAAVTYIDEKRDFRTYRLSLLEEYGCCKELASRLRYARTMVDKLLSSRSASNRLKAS
WRN helicase inh – qHTS for Inhibitors of WRN Helicase; WRN helicase unwinding, fluorescent forked duplex, kinetic; Potency, µM (doses to about 114 µM), most hits filed as inhibitors; 0.46% of 360,000 active; AID 651768, 2012; note: nearly all actives have a fitted effect of over 55% in size
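WRN at 20 nM final was preincubated with compound for 15 min at room temperature; reaction started with 100 nM forked duplex oligonucleotide carrying fluorophore and quencher plus 2 mM ATP (final). Unwinding followed kinetically by red fluorescence (ex 525/em 598 nm).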
FEN1 inh – qHTS Assay for the Inhibitors of Human Flap endonuclease 1 (FEN1). P39748. Recombinant FEN1 flap cleavage, fluorescence, 15 min. Potency, µM (top dose mostly 114 µM), usual class: inhibitors. 0.35% of 390,000 active. AID 588795, 2011; note: nearly all actives have a fitted effect of over 65% in size
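Enzyme 10 nM, 15 min RT preincubation with compound; start with substrate 50 nM final; reads at 0 and 15 min; qHTS titration, four-parameter Hill fit.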
VDR inh – Inhibitors of the vitamin D receptor (VDR): qHTS; Vitamin D3 receptor (Homo sapiens), P11473; VDR-SRC2-3 peptide fluorescence polarization, 2 h; Potency, µM, actives largely listed as inhibitors; 0.93% of 400,000 active
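VDR–SRC2-3 interaction, FP format. Cmpds 23 nl via pintool, brief spin, 2 h ambient incubation.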
PI5P4K alpha inh – qHTS for Inhibitors of phosphatidylinositol 5-phosphate 4-kinase (PI5P4K) | max response, % | PI5P4Kalpha enzyme, ADP-Glo luminescence, 60 min; stronger effect = lower value | 1.2% of 330,000 active; active = max response of -50% or lower; inconclusive = between -30% and -50%; inactive = -30% or higher; note: value at the top dose of about 77 µM
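Single end-point luminescence (ADP-Glo) quantified ADP from PI5P4Kalpha turnover; ATP 5 microM final, 1 h at RT, 0.1% CHAPS and 0.28 mM EGTA in HEPES pH 7.4.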
Large screens that a line does not name were inactive. Unless noted, calls come from the whole dose curve; as a rule, active = well fitted curve in the direction sought with a large enough effect; inconclusive = small, poorly fitted or top-dose-only effect, or another doubt; inactive = no such curve, though single readings can be large; an effect the other way counts as inactive or inconclusive.

Cc1nc2nc(NC(=O)C(C)(C)C)[nH]n2c(=O)c1Cc1ccccc1	none (no result: TCR act, PLK1 PBD block, WRN helicase inh, PI5P4K alpha inh)
Cc1cc2c(cc1S(=O)(=O)N1CCN(c3cccc(C)c3C)CC1)OCC(=O)N2	none
COc1ccc(OC)c(C2=NS(=O)(=O)N(C)C(C(=O)NCc3cccs3)=C2)c1	PLK1 PBD block 27µM, VDR inh inconclusive
CCc1cccc(OCCCCNCCO)c1	PLK1 PBD block 27µM
CCCCOc1c(Br)cc(/C=N/O)cc1OCC	none
CCOC(=O)c1c(C)oc2c1c(C(c1ccncc1)N1CCOCC1)c(O)c1ccccc12 (configuration not stated)	PLK1 PBD block 11µM, VDR inh inconclusive
CC(=O)Oc1ccc2nc(-c3ccco3)oc(=O)c2c1	PLK1 PBD block 27µM, VDR inh inconclusive, PI5P4K alpha inh inconclusive
O=C1C(=Cc2cccs2)C(=O)c2ccccc21	PLK1 PBD block 8.4µM
O=C(O)c1cccc(N2C(=O)c3cccc4c(Cl)ccc(c34)C2=O)c1	none
Cc1ccc2nc(-c3ccc(C)c(NC(=O)COc4ccc(Cl)cc4)c3)oc2c1	none (no result: TCR act, PLK1 PBD block, WRN helicase inh, VDR inh, PI5P4K alpha inh)
O=C1NC(=Nc2ccccc2Cl)S/C1=C\c1ccc(C(=O)O)cc1	PI5P4K alpha inh -65
CC(=O)Nc1ccc(SCC(=O)N(C)CC(=O)Nc2ccccc2Cl)cc1	PLK1 PBD block 7.52µM, WRN helicase inh inconclusive, VDR inh 79.4µM
Cc1ccccc1C(=O)Nc1nnc2n1CCS2	none (no result: TCR act, PLK1 PBD block, WRN helicase inh, PI5P4K alpha inh)
COc1ccc(CNC(=O)c2sc(=S)n(-c3ccccc3)c2N)cc1	PLK1 PBD block 13µM
COc1cc(C2C(C#N)=C(N)Oc3n[nH]c(-c4cccnc4)c32)cc(Br)c1O (configuration not stated)	PI5P4K alpha inh -63
COC(=O)c1ccc(NC(=O)N2CCc3c([nH]c4ccccc34)C2c2ccc(C)cc2)cc1 (configuration not stated)	none (no result: TCR act, PLK1 PBD block, WRN helicase inh, PI5P4K alpha inh)
O=C(Cn1cnc2c(OCc3ccccc3)ncnc21)NCc1ccccc1	PLK1 PBD block 23.8µM, VDR inh inconclusive
Clc1ccc(-c2csc(NNC3=NCCCCC3)n2)cc1	PLK1 PBD block inconclusive, VDR inh 50µM
Cc1cccc(CC(=O)NCC(=O)NCc2cc(=O)n(C)c(=O)n2C)c1	PLK1 PBD block 3µM, FEN1 inh inconclusive, VDR inh inconclusive, PI5P4K alpha inh inconclusive
O=C(O)CNC(=O)c1cccc(C(F)(F)F)c1	none
c1ccc(-c2cc(-c3nn4c(-c5ccco5)nnc4s3)c3ccccc3n2)cc1	PLK1 PBD block inconclusive (no result: PI5P4K alpha inh)
CCOC(=O)c1nc(Nc2cccc(C)c2)c2ccccc2n1	PLK1 PBD block 21µM
COc1cccc(OC)c1C(=O)OCC(=O)N(C)c1ccccc1	PLK1 PBD block 27µM, VDR inh inconclusive
CC(C)(C)n1cnc2cc(NCc3ccc(Br)cc3)ccc21	PLK1 PBD block 21µM, VDR inh inconclusive
O=C(C[n+]1ccccc1Br)c1ccc(-c2ccccc2)cc1	none (no result: TCR act, PLK1 PBD block, WRN helicase inh, VDR inh, PI5P4K alpha inh)
Cc1nn(C)c(C)c1S(=O)(=O)N1CCCC(C(=O)NCCc2ccc(Cl)cc2)C1 (configuration not stated)	none
CCN(CC)c1ccc(NC(=S)NC(=O)c2ccco2)cc1	PLK1 PBD block 21µM, VDR inh 79µM
C(=C\c1ccnc2ccccc12)/c1ccc(-[n+]2cc[n+](-c3ccc(/C=C/c4ccnc5ccccc45)cc3)cc2)cc1	none (no result: TCR act, PLK1 PBD block, WRN helicase inh, VDR inh, PI5P4K alpha inh)
O=Cc1ccc(O)cc1	none (no result: TCR act, PLK1 PBD block, WRN helicase inh, VDR inh, PI5P4K alpha inh)
O=C(c1ccco1)N(c1ccccn1)c1ccccn1	none
O=C(OCCC12CC3CC(CC(C3)C1)C2)c1ccc(NCc2cc(O)ccc2O)cc1	WRN helicase inh inconclusive, FEN1 inh inconclusive, PI5P4K alpha inh -59
